Inconclusive results are not listed. Where a call stands in place of a potency, no number is given. Calls of active or inactive are those of the source. Calls follow the shape of the dose curve; as a rule, active = well fitted inhibition curve with a large enough effect; inconclusive = small, poorly fitted or top-dose-only effect; inactive = flat fitted curve, though single readings scatter.
Test system: CP217
Assay: qHTS profiling for inhibitors of Plasmodium falciparum proliferation (AID 504749); also: nearly all actives have a fitted effect of over 60% in size
Details: P. falciparum in erythrocytes, SYBR Green DNA, 72 h; series mostly up to 28.7 µM
Summary of the method: (§1)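 SYBR Green fluorescence of parasite DNA, read after lysis and overnight dark incubation, measured growth over 72 h in erythrocyte culture at 0.3% parasitemia and 2.5% hematocrit. Data normalised to DMSO and 0.29 uM artemisinin, with plate-drift correction.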
Potency is read from the fitted curve at half-maximal effect.

SMILES	Potency
CCCN1CCC[C@H](c2cccc(O)c2)C1	inactive
C[C@]12CCC(=O)C(O)=C1CC[C@@H]1[C@H]3CCC(=O)[C@@]3(C)CC[C@@H]12	inactive
O=C(O)COc1ccccc1	inactive
O=[N+]([O-])c1ccc([As](=O)(O)O)cc1	7.94 µM (active)
O=C(O)C(Cl)Cl	inactive
Cc1cc(O)ccc1Cl	inactive
CN(C)[C@@H]1C(=O)C(C(N)=O)=C(O)[C@@]2(O)C(=O)C3=C(O)c4c(O)cccc4[C@@](C)(O)[C@H]3[C@H](O)[C@@H]12	inactive
COC(=O)[C@@H](N)CCCN=C(N)N[N+](=O)[O-]	inactive
c1ccc(C2(c3ccccc3)CC2C2=NCCN2)cc1 (stereo not drawn)	inactive
CN1C2CCC1CC(OC(=O)c1cc(Cl)cc(Cl)c1)C2 (stereo not drawn)	inactive
CCCCc1ccc(C(=O)O)nc1	inactive
Cc1ccc(Cl)c(O)c1	inactive
CC(C)NC(C)Cc1ccc(I)cc1 (stereo not drawn)	inactive
CC(=O)[O][Hg][c]1ccccc1	7.08 µM (active)
C=CCN1CC[C@]23CCCCC2[C@H]1Cc1ccc(O)cc13 (stereo partly drawn)	inactive
NC(=O)CN1CC(O)CC1=O (stereo not drawn)	inactive
C1CCC(NC2CCCCC2)CC1	inactive
C#CC1(O)CCC2C3CCC4=CC(=O)CCC4(C)C3CCC21C (stereo not drawn)	inactive
CC[N+]1(CCOC(=O)C(O)(c2ccccc2)c2ccccc2)CCCCC1	inactive
CCCCCCCCCC(CC)c1ccc(S(=O)(=O)O)cc1 (stereo not drawn)	inactive

Test system: CP237
Assay: as above
Details: P. falciparum in erythrocytes, SYBR Green DNA, 72 h; series mostly up to 28.7 µM
Summary of the method: as §1

SMILES	Potency
C[C@]12CCC(=O)C(O)=C1CC[C@@H]1[C@H]3CCC(=O)[C@@]3(C)CC[C@@H]12	inactive
O=C(O)COc1ccccc1	inactive
O=[N+]([O-])c1ccc([As](=O)(O)O)cc1	7.94 µM (active)
COC(C)(C)CCCC(C)C/C=C/C(C)=C/C(=O)OC(C)C (stereo not drawn)	12.6 µM (active)
O=C(O)C(Cl)Cl	inactive
Cc1cc(O)ccc1Cl	inactive
CC(=O)OCC1=C(C(=O)O)N2C(=O)[C@@H](N)[C@@H]2SC1	inactive
COC(=O)[C@@H](N)CCCN=C(N)N[N+](=O)[O-]	inactive
c1ccc(C2(c3ccccc3)CC2C2=NCCN2)cc1 (stereo not drawn)	inactive
CN1C2CCC1CC(OC(=O)c1cc(Cl)cc(Cl)c1)C2 (stereo not drawn)	inactive
CCCCCCCCCCCCCCCC[N+](C)(C)C	7.08 µM (active)
CCCCc1ccc(C(=O)O)nc1	inactive
Cc1ccc(Cl)c(O)c1	inactive
CC(=O)[O][Hg][c]1ccccc1	4.47 µM (active)
NC(=O)CN1CC(O)CC1=O (stereo not drawn)	inactive
C1CCC(NC2CCCCC2)CC1	inactive
C#CC1(O)CCC2C3CCC4=CC(=O)CCC4(C)C3CCC21C (stereo not drawn)	inactive
CC[N+]1(CCOC(=O)C(O)(c2ccccc2)c2ccccc2)CCCCC1	inactive
CCCCCCCCCC(CC)c1ccc(S(=O)(=O)O)cc1 (stereo not drawn)	inactive

Test system: CP238
Assay: as above
Details: P. falciparum in erythrocytes, SYBR Green DNA, 72 h; series mostly up to 28.7 µM
Summary of the method: as §1

SMILES	Potency
CCCN1CCC[C@H](c2cccc(O)c2)C1	inactive
C[C@]12CCC(=O)C(O)=C1CC[C@@H]1[C@H]3CCC(=O)[C@@]3(C)CC[C@@H]12	inactive
O=C(O)COc1ccccc1	inactive
O=[N+]([O-])c1ccc([As](=O)(O)O)cc1	11.2 µM (active)
COC(C)(C)CCCC(C)C/C=C/C(C)=C/C(=O)OC(C)C (stereo not drawn)	inactive
O=C(O)C(Cl)Cl	inactive
Cc1cc(O)ccc1Cl	inactive
CN(C)[C@@H]1C(=O)C(C(N)=O)=C(O)[C@@]2(O)C(=O)C3=C(O)c4c(O)cccc4[C@@](C)(O)[C@H]3[C@H](O)[C@@H]12	inactive
COC(=O)[C@@H](N)CCCN=C(N)N[N+](=O)[O-]	inactive
c1ccc(C2(c3ccccc3)CC2C2=NCCN2)cc1 (stereo not drawn)	inactive
CN1C2CCC1CC(OC(=O)c1cc(Cl)cc(Cl)c1)C2 (stereo not drawn)	inactive
CN[C@@H]1C[C@@H](c2ccc(Cl)c(Cl)c2)c2ccccc21	inactive
CCCCc1ccc(C(=O)O)nc1	inactive
Cc1ccc(Cl)c(O)c1	inactive
CC(C)NC(C)Cc1ccc(I)cc1 (stereo not drawn)	inactive
CC(=O)[O][Hg][c]1ccccc1	5.62 µM (active)
C=CCN1CC[C@]23CCCCC2[C@H]1Cc1ccc(O)cc13 (stereo partly drawn)	inactive
NC(=O)CN1CC(O)CC1=O (stereo not drawn)	inactive
C1CCC(NC2CCCCC2)CC1	inactive
C#CC1(O)CCC2C3CCC4=CC(=O)CCC4(C)C3CCC21C (stereo not drawn)	inactive
CCCCCCCCCC(CC)c1ccc(S(=O)(=O)O)cc1 (stereo not drawn)	inactive
NC1=NC(=O)N2CC12 (stereo not drawn)	inactive

Test system: CP247
Assay: as above
Details: P. falciparum in erythrocytes, SYBR Green DNA, 72 h; series mostly up to 28.7 µM
Summary of the method: as §1

SMILES	Potency
C[C@]12CCC(=O)C(O)=C1CC[C@@H]1[C@H]3CCC(=O)[C@@]3(C)CC[C@@H]12	inactive
O=C(O)COc1ccccc1	inactive
O=C(O)C(Cl)Cl	inactive
Cc1cc(O)ccc1Cl	inactive
CN(C)[C@@H]1C(=O)C(C(N)=O)=C(O)[C@@]2(O)C(=O)C3=C(O)c4c(O)cccc4[C@@](C)(O)[C@H]3[C@H](O)[C@@H]12	inactive
COC(=O)[C@@H](N)CCCN=C(N)N[N+](=O)[O-]	inactive
c1ccc(C2(c3ccccc3)CC2C2=NCCN2)cc1 (stereo not drawn)	inactive
CN1C2CCC1CC(OC(=O)c1cc(Cl)cc(Cl)c1)C2 (stereo not drawn)	inactive
CCCCc1ccc(C(=O)O)nc1	inactive
Cc1ccc(Cl)c(O)c1	inactive
CC(C)NC(C)Cc1ccc(I)cc1 (stereo not drawn)	inactive
CC(=O)[O][Hg][c]1ccccc1	5.62 µM (active)
C=CCN1CC[C@]23CCCCC2[C@H]1Cc1ccc(O)cc13 (stereo partly drawn)	inactive
NC(=O)CN1CC(O)CC1=O (stereo not drawn)	inactive
C1CCC(NC2CCCCC2)CC1	inactive
C#CC1(O)CCC2C3CCC4=CC(=O)CCC4(C)C3CCC21C (stereo not drawn)	inactive
CCCCCCCCCC(CC)c1ccc(S(=O)(=O)O)cc1 (stereo not drawn)	inactive
